Assay results taken from PubChem BioAssay (NCI).
The panel holds about 79,000 compounds, 15% with a hit somewhere; the sample as a whole holds those more often. Cut-off read from the data, not from the text of the source: active = growth inhibition above about 70%; inactive = the rest.

Columns and labels:
[1] = NCI Yeast Anticancer Drug Screen. Data for the rad52 strain (AID 147);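 note: 0% = growth of vehicle-treated control cultures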; conditions: S. cerevisiae rad52 mutant growth inhibition, hits give high values
Summary of the method: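 Here a repair-compromised yeast strain receives each compound; its growth is then quantified and normalised to vehicle-only controls.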

[2] = NCI Yeast Anticancer Drug Screen. Data for the wt1 strain (AID 149);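 note: 0% = growth of vehicle-treated wt1 cultures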; conditions: S. cerevisiae wt1 strain (SPY 50644) growth inhibition, hits give high values
Summary of the method: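 Readout: yeast growth inhibition, normalised to vehicle controls, in the wt1 strain exposed to test compounds.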

[3] = NCI Yeast Anticancer Drug Screen. Data for the rad50EPP+ strain (AID 151);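 note: 0% = growth of vehicle-treated control cultures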; conditions: S. cerevisiae rad50 mutant strain, hits give high values
Summary of the method: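 Read-out is yeast growth inhibition relative to vehicle; cells used were the rad50EPP+ strain.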

[4] = NCI Yeast Anticancer Drug Screen. Data for the mgt1 strain (AID 153); conditions: S. cerevisiae mgt1 mutant growth inhibition, hits give high values
Summary of the method: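 Measured: inhibition of mgt1 yeast growth by compound, normalized to vehicle-treated cultures.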

[5] = NCI Yeast Anticancer Drug Screen. Data for the rad50 strain (AID 155);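 note: 0% = growth of vehicle-only cultures of the same strain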; conditions: S. cerevisiae rad50 strain growth inhibition, hits give high values
Summary of the method: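 Compounds were tested on a yeast strain with an engineered DNA damage repair alteration; the reported value is growth inhibition normalised to vehicle treatment.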

[6] = NCI Yeast Anticancer Drug Screen. Data for the mec2-1 strain (AID 157); conditions: S. cerevisiae mec2-1 strain, hits give high values
Summary of the method: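 Using mec2-1 yeast: add compound, measure growth, express inhibition versus vehicle-treated cultures.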

[7] = NCI Yeast Anticancer Drug Screen. Data for the rad14 strain (AID 159);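 note: 0% = growth of vehicle-treated control cultures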; conditions: S. cerevisiae rad14 strain growth inhibition, hits give high values
Summary of the method: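 Compound-treated yeast with a defined DNA-repair lesion; growth inhibition normalised to vehicle-treated cultures.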

[8] = NCI Yeast Anticancer Drug Screen. Data for the sgs1 mgt1 strain (AID 161);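 note: 0% = growth of cultures given vehicle only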; conditions: S. cerevisiae sgs1 mgt1 strain, hits give high values
Summary of the method: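 Growth of a repair-deficient yeast mutant was monitored after compound treatment and expressed as inhibition relative to vehicle-treated cultures.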

[9] = NCI Yeast Anticancer Drug Screen. Data for the CLN2oe strain (AID 163);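 note: 0% = growth of vehicle-only control cultures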; conditions: S. cerevisiae CLN2oe strain, hits give high values
Summary of the method: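 Whole-cell yeast growth assay. A strain engineered for altered cell-cycle control received compound, and inhibition relative to vehicle-treated cultures was recorded.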

[10] = NCI Yeast Anticancer Drug Screen. Data for the cln2 rad14 strain (AID 165);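 note: 0% = growth equal to vehicle treated cultures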; conditions: S. cerevisiae cln2 rad14 strain, hits give high values
Summary of the method: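 Yeast strain cln2 rad14, bearing defects in cell cycle control and DNA repair, serves as the test system; values reflect growth inhibition compared with vehicle.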

[11] = NCI Yeast Anticancer Drug Screen. Data for the bub3 strain (AID 167); conditions: S. cerevisiae bub3 mutant strain, hits give high values
Summary of the method: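 Growth of a checkpoint-deficient yeast mutant is measured after compound exposure. Values represent inhibition relative to vehicle.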

[12] = NCI Yeast Anticancer Drug Screen. Data for the wt2 strain (AID 169);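 note: 0% = growth of vehicle-treated yeast cultures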; conditions: S. cerevisiae wt2 strain growth inhibition, hits give high values
Summary of the method: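 Treated yeast vs. vehicle-treated yeast: growth inhibition determined.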

[13] = NCI Yeast Anticancer Drug Screen. Data for the mlh1 strain (AID 171);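 note: 0% = growth of vehicle-treated control cultures of the same strain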; conditions: S. cerevisiae mlh1 strain growth inhibition, hits give high values
Summary of the method: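 A yeast strain with a defined genetic lesion serves as the test organism. Cultures receive compound or vehicle, and growth is measured.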

[14] = NCI Yeast Anticancer Drug Screen. Data for the sgs1 strain (AID 173);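 note: 0% = growth of vehicle-only control cultures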; conditions: S. cerevisiae sgs1 mutant, hits give high values
Summary of the method: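 A genetically defined yeast mutant is incubated with the test compound, and its growth is compared to that of the same strain given vehicle.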

[15] = NCI Yeast Anticancer Drug Screen. Data for the mlh1 rad18 strain (AID 175); conditions: S. cerevisiae mlh1 rad18 strain growth inhibition, hits give high values
Summary of the method: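 Steps: expose repair-defective yeast to compound; measure growth; express inhibition against vehicle-treated controls.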

[16] = NCI Yeast Anticancer Drug Screen. Data for the rad18 strain (AID 177); conditions: S. cerevisiae rad18 mutant growth inhibition, hits give high values
Summary of the method: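 Measured value is growth inhibition of a yeast strain bearing a DNA repair alteration, referenced to vehicle-treated cells.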

[17] = at 5.0 µM (retest, dose inferred, filed as 0.5)
[18] = at 50.0 µM (retest, dose inferred, filed as 5.0)

Measured: growth inhibition

CC(C)CCC[C@@H](C)[C@H]1CC[C@H]2[C@@H]3CC[C@H]4C[C@H](N)CC[C@]4(C)[C@H]3CC[C@]12C
inactive: [1]; at 1.2 µM -2% | [1]; at 3.7 µM 2% | [1]; at 11.0 µM -3% | [1]; at 33.0 µM -7% | [1]; at 100.0 µM -6% | [2]; at 1.2 µM -1% | [2]; at 3.7 µM 0% | [2]; at 11.0 µM -3% | [2]; at 33.0 µM -2% | [2]; at 100.0 µM 1% | [3]; at 1.2 µM 0% | [3]; at 3.7 µM 2% | [3]; at 11.0 µM 7% | [3]; at 33.0 µM 7% | [3]; at 100.0 µM 7% | [4]; at 1.2 µM -3% | [4]; at 3.7 µM -2% | [4]; at 11.0 µM -2% | [4]; at 33.0 µM -2% | [4]; at 100.0 µM 2% | [5]; at 1.2 µM 1% | [5]; at 3.7 µM 4% | [5]; [17] -19% | [5]; at 11.0 µM 4% | [5]; at 33.0 µM -2% | [5]; [18] 49% | [5]; at 50.0 µM 27.1% | [5]; at 100.0 µM -2% | [6]; at 1.2 µM 0% | [6]; at 3.7 µM -1% | [6]; [17] -9% | [6]; at 11.0 µM -2% | [6]; at 33.0 µM -2% | [6]; [18] -12% | [6]; at 50.0 µM 46.2% | [6]; at 100.0 µM -3% | [7]; at 1.2 µM -1% | [7]; at 3.7 µM 1% | [7]; at 11.0 µM -1% | [7]; at 33.0 µM -4% | [7]; at 100.0 µM -1% | [8]; [17] -9% | [8]; [18] 53% | [8]; at 50.0 µM -1.6% | [9]; at 1.2 µM -7% | [9]; at 3.7 µM -5% | [9]; at 11.0 µM -4% | [9]; at 33.0 µM -16% | [9]; at 100.0 µM -7% | [10]; [17] -10% | [10]; [18] -3% | [10]; at 50.0 µM 19.2% | [11]; at 1.2 µM -2% | [11]; at 3.7 µM -4% | [11]; [17] -3% | [11]; at 11.0 µM -6% | [11]; at 33.0 µM -4% | [11]; [18] 52% | [11]; at 50.0 µM 15.1% | [11]; at 100.0 µM -2% | [12]; at 1.2 µM 8% | [12]; at 3.7 µM -8% | [12]; at 11.0 µM 6% | [12]; at 33.0 µM -4% | [12]; at 100.0 µM 5% | [13]; at 1.2 µM -2% | [13]; at 3.7 µM -2% | [13]; at 11.0 µM -4% | [13]; at 33.0 µM -7% | [13]; at 100.0 µM -3% | [14]; at 1.2 µM -3% | [14]; at 3.7 µM -22% | [14]; at 11.0 µM 6% | [14]; at 33.0 µM 6% | [14]; at 100.0 µM 13% | [15]; [17] 2% | [15]; [18] 55% | [15]; at 50.0 µM 39.9% | [16]; at 1.2 µM -1% | [16]; at 3.7 µM 0% | [16]; at 11.0 µM 3% | [16]; at 33.0 µM -6% | [16]; at 100.0 µM 3%
